Compounds without any hit were thinned out: in the full panel of roughly 83,000, 20% have a hit.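 Values shown are percent growth following 48 h exposure of cells in 96-well plates to a single concentration of compound; below 10 was considered active.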 Activity calls are given as the source filed them.
Experiments:
Assay in all cases: NCI-60 one-dose screen, 48 h (100 = growth as untreated, 0 = no growth, -100 = all killed)
Conditions in all cases: 10 µM unless noted
HCT-15 colon = test system: HCT-15 colon
HT29 colon = test system: HT29 colon
SNB-75 CNS = test system: SNB-75 CNS
SNB-19 CNS = test system: SNB-19 CNS
U251 CNS = test system: U251 CNS
PC-3 prostate = test system: PC-3 prostate
UACC-62 melanoma = test system: UACC-62 melanoma
LOX IMVI melanoma = test system: LOX IMVI melanoma
SK-MEL-28 melanoma = test system: SK-MEL-28 melanoma

Measured: growth

COc1ccc(/C=C2\Oc3cc(OCCCCN4CCCC4)ccc3C2=O)cc1
active: HCT-15 colon 9.45% | HT29 colon 6.71% | LOX IMVI melanoma -84.7%
inactive: SNB-75 CNS 98.1% | SNB-19 CNS 83.7% | U251 CNS 62.6% | PC-3 prostate 75.6% | UACC-62 melanoma 90.5% | SK-MEL-28 melanoma 107%

CSc1ccc(SC2c3ccc(C)cc3Oc3nc(N)c(C#N)c(N)c32)cc1 (stereo not drawn)
active: HCT-15 colon -74.3% | HT29 colon -65.1% | SNB-75 CNS -36.4% | SNB-19 CNS -96% | U251 CNS -90.8% | PC-3 prostate -76.2% | UACC-62 melanoma -75.1% | LOX IMVI melanoma -92.6% | SK-MEL-28 melanoma -86.7%

O=S(=O)(Nc1ccc(NS(=O)(=O)c2ccccc2)c(Cl)c1)c1ccccc1
inactive: HCT-15 colon 110% | HT29 colon 107% | SNB-75 CNS 84.9% | SNB-19 CNS 112% | U251 CNS 105% | PC-3 prostate 88.7% | UACC-62 melanoma 88.8% | LOX IMVI melanoma 106% | SK-MEL-28 melanoma 107%

CN(Cc1cc(Cl)cc(Cl)c1O)Cc1cc(Cl)cc(Cl)c1O
inactive: HCT-15 colon 40.5% | HT29 colon 94.1% | SNB-75 CNS 75.5% | SNB-19 CNS 73.3% | U251 CNS 58.6% | PC-3 prostate 80.9% | UACC-62 melanoma 64.8% | LOX IMVI melanoma 57.7% | SK-MEL-28 melanoma 86.9%

NNCCc1ccc(NC(=O)CCCc2ccc(/C=C/C(=O)NO)cc2)cc1
inactive: HCT-15 colon 80.1% | HT29 colon 66.4% | SNB-75 CNS 53% | SNB-19 CNS 58.5% | U251 CNS 22.1% | PC-3 prostate 53.9% | UACC-62 melanoma 43% | LOX IMVI melanoma 44% | SK-MEL-28 melanoma 73.2%

NC1=C(Cl)C(=O)c2ccc(S(N)(=O)=O)cc2C1=O
active: HCT-15 colon -58.2% | HT29 colon -50.3% | SNB-75 CNS -100% | SNB-19 CNS -73% | U251 CNS -90.7% | PC-3 prostate 1.22% | UACC-62 melanoma -88% | LOX IMVI melanoma -85.1% | SK-MEL-28 melanoma -84.9%

O=C1C=C(OCC=C(Cl)Cl)C(=O)c2ccccc21
inactive: HCT-15 colon 64.2% | HT29 colon 82.4% | SNB-75 CNS 50.6% | SNB-19 CNS 98.7% | U251 CNS 75.7% | PC-3 prostate 80.9% | UACC-62 melanoma 87% | LOX IMVI melanoma 28.8% | SK-MEL-28 melanoma 104%

Cc1nn(-c2cc(=O)[nH]c3ccc(Cl)cc23)c(N)c1C#N
inactive: HCT-15 colon 103% | HT29 colon 110% | SNB-75 CNS 61.2% | SNB-19 CNS 108% | U251 CNS 102% | PC-3 prostate 95.6% | UACC-62 melanoma 98.8% | LOX IMVI melanoma 92.9% | SK-MEL-28 melanoma 115%

CSc1ccc(-c2n[nH]nc2-c2cc3ccccc3s2)cc1
inactive: HCT-15 colon 28.7% | HT29 colon 37.8% | SNB-75 CNS 44.5% | SNB-19 CNS 55.7% | U251 CNS 32.6% | PC-3 prostate 56.7% | UACC-62 melanoma 47.5% | LOX IMVI melanoma 34.9% | SK-MEL-28 melanoma 59.5%

CC[N+](CC)=c1sc2c(s1)C(c1ccc(Cl)cc1)Oc1ccc(Cl)cc1-2 (stereo not drawn)
inactive: HCT-15 colon 62.9% | SNB-19 CNS 12% | SK-MEL-28 melanoma 18%
active: HT29 colon 0.814% | SNB-75 CNS 4.43% | U251 CNS -53.8% | PC-3 prostate 3.92% | UACC-62 melanoma -2.82% | LOX IMVI melanoma -62.7%

CCc1nc(N)nc(N)c1C#CC(C)c1ccc(-c2ccncc2)cc1Cl (stereo not drawn)
active: HT29 colon 4.74% | SNB-75 CNS -9.88%
inactive: HCT-15 colon 13.3% | SNB-19 CNS 20.9% | U251 CNS 13.8% | PC-3 prostate 21.6% | UACC-62 melanoma 13.2% | LOX IMVI melanoma 13.9% | SK-MEL-28 melanoma 40.4%

OCc1ccc(N2CCc3cccc(F)c3C2)cc1Cl
inactive: HCT-15 colon 88.9% [0.1 µM] | HT29 colon 16.2% [0.1 µM] | SNB-75 CNS 108% [0.1 µM] | SNB-19 CNS 85.2% [0.1 µM] | U251 CNS 53.5% [0.1 µM] | PC-3 prostate 89.1% [0.1 µM] | LOX IMVI melanoma 105% [0.1 µM] | SK-MEL-28 melanoma 113% [0.1 µM]
active: UACC-62 melanoma -11.2% [0.1 µM]

CCCCN1CCCn2c1nc1c2c(=O)n(CCC)c(=O)n1CCC
inactive: HCT-15 colon 106% | HT29 colon 97.8% | SNB-75 CNS 74.2% | SNB-19 CNS 96.6% | U251 CNS 91.8% | PC-3 prostate 91.3% | UACC-62 melanoma 85.4% | LOX IMVI melanoma 93.8% | SK-MEL-28 melanoma 103%

O=c1cc(CSc2nnc(-c3ccc(F)cc3)o2)c2ccc3ccccc3c2o1
inactive: HCT-15 colon 98.4% | HT29 colon 95% | SNB-75 CNS 98.3% | SNB-19 CNS 101% | U251 CNS 102% | PC-3 prostate 92.5% | UACC-62 melanoma 93.5% | LOX IMVI melanoma 87.7% | SK-MEL-28 melanoma 110%

Clc1ccc2nc3nc4ccc[nH]c4cc3c2c1
inactive: HCT-15 colon 69.3% | HT29 colon 83.8% | SNB-75 CNS 88.8% | SNB-19 CNS 89% | U251 CNS 82.8% | PC-3 prostate 75.1% | UACC-62 melanoma 80.4% | LOX IMVI melanoma 91.9% | SK-MEL-28 melanoma 111%

CC1=CC(=NN=c2cc(C)n([O-])c(C)c2)C=C(C)[N+]1=O
inactive: HCT-15 colon 94.4% | HT29 colon 74.6% | SNB-75 CNS 64.7% | SNB-19 CNS 103% | U251 CNS 91.2% | PC-3 prostate 91.9% | UACC-62 melanoma 80.3% | LOX IMVI melanoma 41.7% | SK-MEL-28 melanoma 80.8%

N#Cc1nnn(-c2ccc(S(N)(=O)=O)cc2)c1NCC(=O)c1ccccc1
inactive: HCT-15 colon 98.3% | HT29 colon 95.5% | SNB-75 CNS 80% | SNB-19 CNS 92.2% | U251 CNS 93.6% | PC-3 prostate 84.1% | UACC-62 melanoma 96% | LOX IMVI melanoma 94.1% | SK-MEL-28 melanoma 111%
